Screening data: PubChem, National Center for Advancing Translational Sciences (NCATS)
This is a sample that favours compounds with a hit; in the whole collection about 5.6% have one here.
RORg inh: inhibitors of mouse ROR gamma transcriptional activity; Drosophila S2 Gal4-RORgamma UAS-luciferase reporter, 20 h; Potency, µM (highest dose often 53.6 µM), usual class: inhibitors; 310,000 tested, 5.4% active; AID 2551; note: nearly all actives have a fitted effect of over 60% in size
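Luminescence from a UAS-regulated Photinus luciferase reporter in stably transfected Drosophila Schneider cells is measured; decreased signal marks ROR gamma inhibition. Fusion expression is induced by 700 uM copper sulfate for 20 hr.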
CtBP-E1A blk: inhibitors of CtBP/E1A interaction. AlphaScreen GST-E1A/His-CtBP binding, 1536-well; active compounds read low. activity change, % (test concentration not listed). 340,000 tested, 0.49% active; in the data active = activity change below about -65%; inconclusive = mostly about -30% to -63%
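In 5 uL wells, 23 nL compound meets equimolar GST-E1A and His-CtBP (5X stock 125 nM each) for 2 h, 37 °C. Beads (5X, 50 ug/mL) then 1 h, 37 °C, dark.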
VP16 counter: counter-screen for ROR gamma inhibitors: Gal4-VP16 reporter | Drosophila S2 Gal4-VP16 UAS-luciferase, luminescence, 20 h | Potency, µM (highest dose often 53.6 µM), most hits filed as inhibitors | 310,000 tested, 3.5% active;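 note: Gal4-VP16 expression switched on by copper sulfate through the metallothionein promoter; nearly all actives have a fitted effect of over 50% in size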
Six1-Eya2 inh: blocks human Six1 binding to Eya2; activity change, % (test concentration not listed); 360,000 tested, 0.56% active; AID 651725; Q15475+O00167; AlphaScreen GST-Six1/His-Eya2 binding, biochemical; active compounds read low; in the data active = activity change below about -65%; inconclusive = mostly about -30% to -63%
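AlphaScreen luminescence read after one hour at 37 °C in darkness. Pin-transferred compounds met GST-Six1 and His-Eya2 protein (5X stock 250 nM/500 nM) plus glutathione donor and Ni-chelate acceptor beads (5X, 50 ug/mL).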
PKM2 activator: PKM2 (human) enzyme activation; AID 1631; purified PKM2, Kinase-Glo ATP luminescence, activation; response scale: 0% is enzyme alone, no compound; 260,000 tested, 0.34% active; Potency, µM (top dose mostly 57.5 µM), hits mostly activators; P14618; note: nearly all actives have a fitted effect of over 55% in size
Target sequence (P14618 whole entry, looked up): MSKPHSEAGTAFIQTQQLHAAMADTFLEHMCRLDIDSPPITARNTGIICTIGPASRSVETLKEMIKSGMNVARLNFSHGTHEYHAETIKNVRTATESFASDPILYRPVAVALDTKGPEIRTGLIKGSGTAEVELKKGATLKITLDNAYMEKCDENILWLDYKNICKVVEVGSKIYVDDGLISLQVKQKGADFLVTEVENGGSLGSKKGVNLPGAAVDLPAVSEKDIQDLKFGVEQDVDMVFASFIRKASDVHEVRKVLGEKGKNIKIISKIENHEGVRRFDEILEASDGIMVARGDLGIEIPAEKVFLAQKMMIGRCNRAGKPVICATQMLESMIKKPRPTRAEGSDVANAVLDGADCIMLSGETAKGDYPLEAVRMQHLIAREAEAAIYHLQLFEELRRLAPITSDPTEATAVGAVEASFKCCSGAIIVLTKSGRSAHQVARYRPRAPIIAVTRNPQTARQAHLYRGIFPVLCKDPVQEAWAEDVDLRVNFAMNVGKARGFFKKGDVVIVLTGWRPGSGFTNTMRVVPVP
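hPK-M2, >95% pure; 0.1 mM ADP / 0.5 mM PEP final; imidazole pH7.2 buffer w/ 7 mM MgCl2, 50 mM KCl; 1 h RT; Kinase-Glo lum. Intermediate enzyme activity for dual inhibitor/activator qHTS.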
Large screens that a line does not name were inactive; ! = not active in a repeat. Unless noted, calls come from the whole dose curve; as a rule, active = well fitted curve in the direction sought with a large enough effect; inconclusive = small, poorly fitted or top-dose-only effect, or another doubt; inactive = no such curve, though single readings can be large; an effect the other way counts as inactive or inconclusive.

NS(=O)(=O)c1ccc(NC(=S)Nc2ccn(Cc3cccc4ccccc34)n2)cc1	RORg inh 10µM, VP16 counter inconclusive
C[C@@H]1CCC2C(C)(C)C3CC21CC[C@@]3(C)O (stereo partly drawn)	none (no result: CtBP-E1A blk, Six1-Eya2 inh, PKM2 activator)
COc1cc(OC)c(-c2c3cc(O)c(=O)cc-3oc3cc(O)c(O)cc23)cc1OC	RORg inh inconclusive, VP16 counter inconclusive, Six1-Eya2 inh inconclusive
OC[C@H]1O[C@H](OC[C@H]2OC(O)[C@H](O)[C@@H](O)[C@@H]2O)[C@H](O)[C@@H](O)[C@@H]1O (stereo partly drawn)	none (no result: RORg inh, VP16 counter, PKM2 activator)
CCN(CC)c1ccc(NC(=O)Nc2cccc(C(C)=O)c2)cc1	RORg inh 7.9µM, CtBP-E1A blk inconclusive, VP16 counter inconclusive, PKM2 activator inconclusive
CCN(CC)CCOC(=O)C12CC3CC(CC(C3)C1)C2	RORg inh 5µM
Cc1ccc(S(=O)(=O)c2cc(O)ccc2O)cc1C	PKM2 activator 16µM (no result: CtBP-E1A blk)
COc1ccccc1CN(Cc1nc2ccccc2c(=O)[nH]1)C(=O)Nc1ccccc1C	RORg inh 10µM, VP16 counter inconclusive
NS(=O)(=O)c1ccc(NC(=S)N2CCc3ccccc32)cc1	none
CC1Cc2ccccc2N1C(=S)Nc1cccc(S(=O)(=O)N(C)C)c1 (stereo not drawn)	RORg inh inconclusive
O=C(N/N=C/C1CCCCC1)c1cc(Cl)ccc1O	RORg inh 13µM
O=C(NCc1ccccc1)C1CCCC1	none (no result: CtBP-E1A blk, Six1-Eya2 inh)
CCOC(=O)CNC(=O)C(CC(N)=O)NC(=O)OC(C)(C)C (stereo not drawn)	none (no result: CtBP-E1A blk)
COc1ccc(NC(=O)Cc2ccc(Cl)c(Cl)c2)cn1	none (no result: CtBP-E1A blk)
COc1ccccc1NC(=O)C1=C(C)Nc2nnnn2C1c1ccccc1OC (stereo not drawn)	none
CC(=O)Nc1cccc(/C(C)=N/NC(=O)c2ccc(O)cc2)c1	RORg inh 11µM, VP16 counter inconclusive
C[C@@H]1O[C@H](O[C@@H]2[C@H](C)O[C@H](O[C@@H]3[C@H](C)O[C@H](O[C@H]4CC[C@]5(C)[C@@H](CC[C@@H]6[C@H]5C[C@@H](O)[C@]5(C)[C@@H](C7=CC(=O)OC7)CC[C@]65O)C4)C[C@@H]3O)C[C@@H]2O)C[C@H](O)[C@@H]1O	RORg inh 4µM (no result: CtBP-E1A blk, Six1-Eya2 inh, PKM2 activator)
COc1ccc(NC(=S)Nc2cccc(C(F)(F)F)c2)c(C)c1	RORg inh 10µM, VP16 counter inconclusive
O=S(=O)(Nc1cccc2ncccc12)c1cccs1	RORg inh 2.2µM, CtBP-E1A blk -90, Six1-Eya2 inh -92
CCOC(=O)c1sc(NC(=O)C(C)(C)C)cc1C	none
CC(NC(=O)COC(=O)COc1cccc2c1OC(C)(C)C2)c1ccccc1 (stereo not drawn)	none
Cn1c(=O)c2[nH]c(-c3ccccc3)c(O)c2n(C)c1=O	RORg inh inconclusive, PKM2 activator 1.4µM
CC(=O)c1ccc(N2CCN(C(=S)Nc3cccc(F)c3)CC2)cc1	RORg inh 14.1µM
O=C(NCC1CCCO1)c1cccc(S(=O)(=O)NCc2ccccc2)c1 (stereo not drawn)	none
COc1ccccc1-c1cn[nH]c1-c1ccc(OCc2ccc(F)cc2)cc1O	RORg inh 7.9µM, VP16 counter inconclusive
O=C(CSc1nncn1-c1ccccn1)Nc1cccc(Cl)c1	none
Cc1cc(C(=O)N/N=C/c2ccc(O)c(O)c2O)c(C)n1-c1ccccc1	RORg inh inconclusive, CtBP-E1A blk inconclusive, Six1-Eya2 inh inconclusive, PKM2 activator 28µM
COc1ccc(-c2n[nH]c(=S)n2-c2cc(OC)ccc2OC)cc1	RORg inh 10µM
O=C(CC1CCCC1)N1CCN(S(=O)(=O)c2cccc(F)c2)CC1	none (no result: RORg inh, VP16 counter, PKM2 activator)
CCCCN1C(=O)C(CC(=O)NCCCCc2ccccc2)CC(C(=O)N(C)C)=C1C (stereo not drawn)	none (no result: RORg inh, VP16 counter, PKM2 activator)
COc1ccc(-n2c(=O)c(-c3cccs3)nc3cnc(Nc4cccc(OC)c4)nc32)cc1	none (no result: CtBP-E1A blk, Six1-Eya2 inh, PKM2 activator)
COc1ccc(Cn2c(=S)[nH]c3ccsc3c2=O)cc1	RORg inh 1.41µM, VP16 counter 2.24µM
O=C(/C=C/c1ccccc1)NC(=S)Nc1ccccc1C(=O)NC1CCCCC1	RORg inh 11µM, VP16 counter inconclusive
CCCn1c(Nc2ccc(Cl)cc2)nc2ccccc21	RORg inh inconclusive
O=C(COc1ccc2ccccc2c1)NNC(=O)c1cnccn1	RORg inh inconclusive
COc1cc(/C=N/NC(=S)Nc2cccc(S(=O)(=O)N(C)C)c2)ccc1O	RORg inh 3.5µM, VP16 counter 3.5µM, Six1-Eya2 inh inconclusive
NC(=S)N=Nc1c(O)n(CCCl)c2ccc(Br)cc12	RORg inh 0.79µM, CtBP-E1A blk inconclusive, VP16 counter 3.5µM
Cc1ccccc1NC(=S)Nc1ccc(Br)cc1	RORg inh 11µM, VP16 counter 11µM
CC(=O)C(=Cc1ccc(-c2ccccc2)cc1)C(=O)c1ccccc1	none (no result: RORg inh, VP16 counter, PKM2 activator)
CCOC(=O)c1c(NC(=O)C2=C(C)NC(=S)NC2c2ccc(F)cc2)sc(C)c1C (stereo not drawn)	RORg inh 13µM, VP16 counter inconclusive
O=C1c2oc3ccc(Cl)cc3c(=O)c2C(c2ccccn2)N1CCCN1CCOCC1 (stereo not drawn)	RORg inh 22.4µM, VP16 counter inconclusive
COc1ccccc1C(=O)NC(=S)N1CCCc2ccccc21	RORg inh 7.94µM, VP16 counter inconclusive
O=c1oc(-c2ccccc2)cc(Cl)c1Cl	RORg inh 11µM, VP16 counter 10µM (no result: PKM2 activator)
CCOc1cc(/C=N/Nc2cc(C)nc(-n3nc(C)cc3C)n2)ccc1O	RORg inh inconclusive, CtBP-E1A blk inconclusive, VP16 counter 17.8µM
COc1ccccc1C1NC(c2ccccc2OC)C(C)C(=O)C1C (stereo not drawn)	none
Cc1nc(NC(=S)NC(=O)COc2ccccc2Cl)ccc1Br	RORg inh 7.08µM, VP16 counter 7.08µM
Cn1c(=O)c2c(nc(Oc3ccc4c(c3)OCO4)n2Cc2ccc(Cl)cc2)n(C)c1=O	none
Cc1ccc(-c2cc(C(=O)Nc3cc(C)ccc3C)[nH]n2)c(O)c1	none
COc1ccc(Nc2c3ccccc3nc3ccccc23)cc1	CtBP-E1A blk inconclusive (no result: RORg inh, VP16 counter)
CCC1(CC)Cc2ccccc2-c2nc(CN3CCOCC3)[nH]c(=O)c21	none
Cn1c(=O)c2c(nc(NCc3ccc4c(c3)OCO4)n2Cc2ccccc2)n(C)c1=O	VP16 counter 7.08µM
COc1ccccc1/C=N/NC(=O)c1cccc2ccccc12	none
Cc1cccn2c(=O)c3cc(C(N)=S)c(=N)n(CCCOC(C)C)c3nc12	none
Cc1nnc(-c2ccc(N3CCCCCC3)c([N+](=O)[O-])c2)o1	none (no result: CtBP-E1A blk)
Cc1ccc(OCC(=O)Nc2ccc(N3CCN(C(=O)c4ccco4)CC3)cc2)cc1	none
Cc1ccc(C)n1-c1ccccc1N	RORg inh 14µM, VP16 counter 13µM (no result: CtBP-E1A blk, Six1-Eya2 inh)
Cc1cccc(Nc2nc(-c3ccccn3)cs2)n1	RORg inh 1.6µM, CtBP-E1A blk inconclusive, VP16 counter 2.5µM, Six1-Eya2 inh inconclusive
COc1cc(NC(=S)N2CCN(Cc3ccccc3)CC2)cc(OC)c1	RORg inh inconclusive, VP16 counter inconclusive
O=C(CSc1nnnn1-c1ccc(Cl)cc1)NC1CCS(=O)(=O)C1 (stereo not drawn)	none (no result: RORg inh, CtBP-E1A blk, VP16 counter, PKM2 activator)
CCN(CC)S(=O)(=O)c1ccc(S(=O)(=O)N2CCC(C(=O)NC3CCN(Cc4ccccc4)CC3)CC2)cc1	none
